Data taken from PubChem BioAssay (NCI).
This is part of a sample that, as a whole, favours compounds with a hit. Of some 83,000 tested, about 20% had one in any assay.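 Each cell line was grown in a 96-well plate and treated with one concentration of compound for 48 hours. Values below 10 were considered active.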 Activity calls are given as the source filed them.

How the values were obtained:
Test in all cases: NCI-60 one-dose screen, 48 h (100 = growth as untreated, 0 = no growth, -100 = all killed)
Details in all cases: 10 µM unless noted
HCT-15 colon = system: HCT-15 colon
HT29 colon = system: HT29 colon
SNB-75 CNS = system: SNB-75 CNS
SNB-19 CNS = system: SNB-19 CNS
U251 CNS = system: U251 CNS
PC-3 prostate = system: PC-3 prostate
SK-MEL-5 melanoma = system: SK-MEL-5 melanoma
LOX IMVI melanoma = system: LOX IMVI melanoma
SK-MEL-28 melanoma = system: SK-MEL-28 melanoma
UACC-62 melanoma = system: UACC-62 melanoma

Measured: growth

CN(CCCNC(=O)Cc1ccc2ccc3cccc4ccc1c2c34)CCCNc1cc(-c2ccc3ccccc3c2)nc2ccccc12
active: HCT-15 colon -69% | HT29 colon -80.8% | SNB-75 CNS -94.6% | SNB-19 CNS -82.8% | U251 CNS -49.3% | PC-3 prostate -87.5% | SK-MEL-5 melanoma -93.1% | LOX IMVI melanoma -54% | SK-MEL-28 melanoma -85.7%

OCCNCCNC(Cc1ccc(Cl)cc1)c1ccccc1 (stereo unspecified)
inactive: HCT-15 colon 93.3% | HT29 colon 59.9% | SNB-75 CNS 72.8% | SNB-19 CNS 96.9% | U251 CNS 94.2% | PC-3 prostate 55.3% | SK-MEL-5 melanoma 95.2% | LOX IMVI melanoma 83.8% | SK-MEL-28 melanoma 81.5%

Cc1ccc(-c2nc3nc(-c4ccccc4)nc(N4CCCN(S(C)(=O)=O)CC4)c3o2)cc1
inactive: HCT-15 colon 73.3% | HT29 colon 58.4% | SNB-75 CNS 17.4% | SNB-19 CNS 86.5% | U251 CNS 69.7% | PC-3 prostate 68.3% | SK-MEL-5 melanoma 89.4% | LOX IMVI melanoma 71.7% | SK-MEL-28 melanoma 70.9%

CC1CCN(C(=O)CCCl)c2ccccc21 (stereo unspecified)
inactive: HCT-15 colon 102% | HT29 colon 102% | SNB-75 CNS 87.9% | SNB-19 CNS 96.7% | U251 CNS 102% | PC-3 prostate 103% | SK-MEL-5 melanoma 104% | LOX IMVI melanoma 91% | SK-MEL-28 melanoma 109%

CCN1C(=O)N(CC)C2C1NN=c1s/c(=C\c3ccc(C(F)(F)F)cc3)c(=O)n12 (stereo unspecified)
active: HCT-15 colon 9.86% | HT29 colon 1.55% | U251 CNS 6.65% | SK-MEL-5 melanoma 6.27%
inactive: SNB-75 CNS 15% | SNB-19 CNS 24% | PC-3 prostate 22.6% | LOX IMVI melanoma 17.4% | SK-MEL-28 melanoma 55.8%

CCOC(=O)C1=C(C)/C(=C\c2[nH]c(C)c(C(=O)OCC)c2C)N=C1C
active: LOX IMVI melanoma 1.05%
inactive: HCT-15 colon 91.4% | HT29 colon 76.7% | SNB-75 CNS 89.1% | SNB-19 CNS 89.7% | U251 CNS 74.1% | PC-3 prostate 84.6% | SK-MEL-5 melanoma 97.4% | SK-MEL-28 melanoma 88.3%

Nc1nc(N)c2c(n1)NC(c1cccc(Nc3ccnc4cc(C(F)(F)F)ccc34)c1)CC(c1ccccc1)=N2 (stereo unspecified)
inactive: HCT-15 colon 23.7% | SNB-75 CNS 48.1% | SNB-19 CNS 64.4% | U251 CNS 36.5% | PC-3 prostate 39.2% | SK-MEL-5 melanoma 21.9% | UACC-62 melanoma 73.8% | SK-MEL-28 melanoma 84%
active: HT29 colon 8.53%

C[C@H](CCCC(=O)NCC#CCN1CCN(C)CC1)[C@H]1CC[C@H]2[C@@H]3CC[C@@H]4CC(=O)CC[C@]4(C)[C@H]3CC[C@]12C
inactive: HCT-15 colon 78.6% | HT29 colon 32.2% | SNB-75 CNS 89.8% | SNB-19 CNS 102% | U251 CNS 88% | PC-3 prostate 77.1% | SK-MEL-5 melanoma 90.7% | LOX IMVI melanoma 86.7% | SK-MEL-28 melanoma 89.3%

CC(=O)/C(=C/c1ccc([N+](=O)[O-])cc1)C(=O)c1ccccc1
inactive: HCT-15 colon 60.6% | HT29 colon 41.1% | SNB-75 CNS 88.5% | SNB-19 CNS 92.5% | U251 CNS 71.3% | PC-3 prostate 63.4% | SK-MEL-5 melanoma 87.5% | UACC-62 melanoma 77.2% | SK-MEL-28 melanoma 91.6%

Cc1ccc2nc(/C(C#N)=C(/CCCO)NC(Cc3ccccc3)C(=O)OCc3ccccc3)[nH]c(=O)c2c1 (stereo unspecified)
inactive: HCT-15 colon 117% | HT29 colon 130% | SNB-75 CNS 113% | SNB-19 CNS 90.4% | U251 CNS 104% | PC-3 prostate 115% | SK-MEL-5 melanoma 73.3% | LOX IMVI melanoma 98.5% | SK-MEL-28 melanoma 96.4%

C=C1CC[C@@H]2[C@](C)(COC(C)=O)[C@H](OC(C)=O)CC[C@@]2(C)[C@@H]1CC(Nc1ccc(S(=O)(=O)NC(C)=O)cc1)C1=CCOC1=O (stereo partly specified)
active: HCT-15 colon -49.5% | HT29 colon -69.9% | U251 CNS -65.5% | PC-3 prostate 0.695% | SK-MEL-5 melanoma 7.36% | LOX IMVI melanoma -85.8% | SK-MEL-28 melanoma -36.6%
inactive: SNB-75 CNS 26.3% | SNB-19 CNS 23%

Cc1ccc(-c2csc(NC(=O)c3ccccc3CN3C(=O)c4ccccc4C3=O)n2)cc1
inactive: HCT-15 colon 90.8% | HT29 colon 97.1% | SNB-75 CNS 87.3% | SNB-19 CNS 91.8% | U251 CNS 95.5% | PC-3 prostate 91.9% | SK-MEL-5 melanoma 95.5% | LOX IMVI melanoma 99.3% | SK-MEL-28 melanoma 99.9%

C#CCOc1cccc(-c2ncnc3cc(NC(=O)C=C)ccc23)c1
inactive: HCT-15 colon 24% | HT29 colon 10.8% | SNB-75 CNS 10.6% | SNB-19 CNS 50.6% | U251 CNS 51.4% | PC-3 prostate 37.2% | SK-MEL-5 melanoma 68.5% | UACC-62 melanoma 34.6% | SK-MEL-28 melanoma 70.5%

c1ccc(CCNc2c3ccccc3nc3ccccc23)cc1
inactive: HCT-15 colon 23.3% | HT29 colon 22.1% | SNB-75 CNS 67.6% | SNB-19 CNS 39.5% | U251 CNS 41.1% | PC-3 prostate 35.7% | SK-MEL-5 melanoma 64.7% | LOX IMVI melanoma 17.6% | SK-MEL-28 melanoma 67.7%

CN1C(=O)/C(=C2\SC(=Nc3ccccc3)N(Nc3ccccc3)C2=O)c2ccccc21
inactive: HCT-15 colon 105% | HT29 colon 119% | SNB-75 CNS 78.9% | SNB-19 CNS 95.9% | U251 CNS 100% | PC-3 prostate 86.6% | SK-MEL-5 melanoma 99.3% | LOX IMVI melanoma 93.5% | SK-MEL-28 melanoma 105%

COc1ccc(N2CCC(=S)NC2=S)cc1
inactive: HCT-15 colon 101% | HT29 colon 104% | SNB-75 CNS 71.6% | SNB-19 CNS 94.5% | U251 CNS 101% | PC-3 prostate 107% | SK-MEL-5 melanoma 98.2% | UACC-62 melanoma 90.3% | SK-MEL-28 melanoma 113%

Oc1c(CN2CCCC2)cc(CSCc2ccccc2)c2cccnc12
inactive: HT29 colon 91% | SNB-75 CNS 24.6% | SNB-19 CNS 23.9% | PC-3 prostate 20.8% | SK-MEL-28 melanoma 23.8%
active: HCT-15 colon -39.3% | U251 CNS -1.52% | SK-MEL-5 melanoma -26.3% | LOX IMVI melanoma 2.24%

Oc1c(CN2CCOCC2)cc(COCc2ccccc2)c2cccnc12
active: SK-MEL-5 melanoma -12.3%
inactive: HCT-15 colon 20.5% | HT29 colon 88.2% | SNB-75 CNS 49.5% | SNB-19 CNS 35.7% | U251 CNS 11% | PC-3 prostate 31.4% | LOX IMVI melanoma 12.5% | SK-MEL-28 melanoma 36.3%

COC1=C(C)C(=O)N2[C@@H]1[C@H](c1ccccc1)OC21C=CC(=O)C=C1
inactive: SNB-75 CNS 52.7% | SNB-19 CNS 64.9% | U251 CNS 26.2% | SK-MEL-5 melanoma 33%
active: HCT-15 colon -27.3% | HT29 colon -12.6% | PC-3 prostate -5.32% | LOX IMVI melanoma -61.6% | SK-MEL-28 melanoma -14.4%

CCNc1ccc(-c2nc3ccccc3n3cccc23)cc1
inactive: HCT-15 colon 82.5% | HT29 colon 80% | SNB-75 CNS 67.6% | SNB-19 CNS 92.2% | U251 CNS 82.9% | PC-3 prostate 68.9% | SK-MEL-5 melanoma 71.2% | LOX IMVI melanoma 73.4% | SK-MEL-28 melanoma 86.5%

Cc1ccc(-c2csc(N(C(=O)N3CCN(c4cc5c(cc4F)c(=O)c(C(=O)O)cn5C4CC4)CC3)c3ccccc3)n2)cc1
inactive: SNB-75 CNS 18.6% | SNB-19 CNS 15.7% | U251 CNS 12.6% | PC-3 prostate 11.8% | SK-MEL-28 melanoma 32.3%
active: HCT-15 colon 7.57% | HT29 colon 3.8% | SK-MEL-5 melanoma -57.2% | LOX IMVI melanoma 7.08%

O=C1c2cccc3cccc(c23)C(=O)N1C/C=C/c1ccc2c3c(cccc13)C(=O)N(CCO)C2=O
inactive: HCT-15 colon 75.3% | HT29 colon 87% | SNB-75 CNS 58.6% | SNB-19 CNS 88% | U251 CNS 71.1% | PC-3 prostate 51.2% | SK-MEL-5 melanoma 89.9% | UACC-62 melanoma 91.4% | SK-MEL-28 melanoma 84.9%

O=C(NNC(=O)c1ccc(NC(=O)c2ccccn2)cc1)Nc1ccc2ccccc2c1
inactive: HCT-15 colon 105% | HT29 colon 109% | SNB-75 CNS 109% | SNB-19 CNS 91.8% | U251 CNS 101% | PC-3 prostate 107% | SK-MEL-5 melanoma 102% | LOX IMVI melanoma 115% | SK-MEL-28 melanoma 110%

CNCc1cccc2c1OCCOCCOCCNS(=O)(=O)c1ccc(cc1)-c1cnc(N)c(n1)C(=O)N2
inactive: HCT-15 colon 89.8% | HT29 colon 12.4% | SNB-75 CNS 65.4% | SNB-19 CNS 18.2% | U251 CNS 14.1% | PC-3 prostate 20.1% | SK-MEL-5 melanoma 77% | SK-MEL-28 melanoma 51%
active: LOX IMVI melanoma 2.85%

COc1cc(/C=C2\CN(S(=O)(=O)c3ccccc3)C/C(=C\c3cc(CN4CCCCC4)c(O)c(OC)c3)C2=O)cc(CN2CCCCC2)c1O
active: HCT-15 colon -73.8% | HT29 colon -66.7% | SNB-75 CNS -91.7% | SNB-19 CNS -30.1% | U251 CNS -76.7% | PC-3 prostate -36.3% | SK-MEL-5 melanoma -94.8% | LOX IMVI melanoma -87% | SK-MEL-28 melanoma -90.3%

CN1CCN(c2ccc3nc4c(nc3c2C(F)(F)F)C(=O)c2ncccc2C4=O)CC1
active: HCT-15 colon -47.5% | HT29 colon -55.5% | SNB-75 CNS 5.3% | U251 CNS 0.911% | PC-3 prostate 8.01% | SK-MEL-5 melanoma -99.7% | UACC-62 melanoma -82.5% | SK-MEL-28 melanoma 5.49%
inactive: SNB-19 CNS 17.9%

COc1ccc(/C=C2\CN(C(=O)C(Cl)Cl)C/C(=C\c3ccc(OC)cc3)C2=O)cc1
inactive: SNB-75 CNS 21%
active: HCT-15 colon -14.4% | HT29 colon 5.9% | SNB-19 CNS -10.9% | U251 CNS -68.2% | PC-3 prostate -8.13% | SK-MEL-5 melanoma -41% | UACC-62 melanoma -66% | SK-MEL-28 melanoma -12.5%

CN1CCN(Cc2ccc(NC(=O)c3cncc(C#Cc4cnc(N)c5ccc(F)cc45)c3)cc2C(F)(F)F)CC1
active: HCT-15 colon -86.1% | HT29 colon -56.3% | SNB-75 CNS -3.01% | U251 CNS -92.4% | SK-MEL-5 melanoma -21.8% | LOX IMVI melanoma -90.3%
inactive: SNB-19 CNS 29.4% | PC-3 prostate 18.6% | SK-MEL-28 melanoma 34.3%

C=C(C)[C@@H]1CCC[C@]2(C(=O)N3CCN(C)CC3)CC[C@]3(C)[C@@H](CC[C@@H]4[C@@]5(C)CC/C(=N\NC(=O)c6ccncc6)C(C)(C)[C@@H]5CC[C@]43C)[C@@H]12
inactive: HCT-15 colon 92.1% | HT29 colon 98.8% | SNB-75 CNS 77.7% | SNB-19 CNS 83.5% | U251 CNS 99.8% | PC-3 prostate 87% | SK-MEL-5 melanoma 92.9% | UACC-62 melanoma 87.4% | SK-MEL-28 melanoma 95.5%
